In PubChem BioAssay AID651965 (National Center for Advancing Translational Sciences (NCATS), 2013):
Hit rate of the full screen: of about 340,000 compounds, about 6,400 (1.9%) were called active. Not shown: some 4% with an inconclusive outcome. The call rests on the fitted dose curve; in most records, active means well fitted falling curve with a large enough effect; inconclusive means small, poorly fitted or top-dose-only effect; inactive means no such curve, though single readings can be large or run the other way. The entries come from a sample that favours actives as a whole.

Each compound was assayed against ATP-dependent Clp protease proteolytic subunit (Bacillus subtilis (strain 168)) (UniProt P80244) (assay: qHTS Assay for Activators of ClpP). Conditions: purified B. subtilis ClpP, FRET peptide cleavage, 20 min; series mostly up to 57.5 µM.
In short: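 FRET quenching reversal measured ClpP activation: 10 microg/mL B. subtilis ClpP at pH 8 with the FRET-FV decapeptide, read at 430 nm after 320 nm excitation. The 20-min minus 0-min signal was scaled between DMSO/no-enzyme wells and ADEP (5.8 microM final).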
Further: the source files actives as falling curves though it sought activators and does not explain the sign; nearly all actives have a fitted effect of over 65% in size.
Potency means the concentration at half of the fitted maximal effect.

Chain of ATP-dependent Clp protease proteolytic subunit (Bacillus subtilis (strain 168)) (P80244 whole entry, looked up): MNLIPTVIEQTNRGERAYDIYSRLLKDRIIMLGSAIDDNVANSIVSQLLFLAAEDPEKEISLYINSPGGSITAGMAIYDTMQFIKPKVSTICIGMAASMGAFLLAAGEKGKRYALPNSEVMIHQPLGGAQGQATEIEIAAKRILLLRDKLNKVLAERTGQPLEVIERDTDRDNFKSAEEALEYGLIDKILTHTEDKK

Potency, inactive:
O=c1cc(CN2CCCCCCC2)c2c(ccc3ccccc32)o1
Cc1cc(OCCCN2CCN(Cc3ccccc3)CC2)ccc1[N+](=O)[O-]
COc1ccc(-c2c(C)nn3c(N4CCC(C(=O)NCCC(C)C)CC4)cc(C)nc23)cc1OC
CCCNC(=O)c1ccc(N2CCC3(CC2)CC(c2cccc(Br)c2)=NO3)c(NC(=O)c2ccco2)c1
COc1ccc(-c2cn3ccc(C)cc3n2)cc1
C[C@H](NC(=O)CC[C@H]1O[C@@H](n2ccc(=O)[nH]c2=O)[C@H](O)[C@@H]1O)c1cccc2ccccc12
CCCc1nc2c3ccccc3ccn2c1Cc1ccccc1C(F)(F)F
CC[C@@H]1CC2=C(C(=O)OC(C)(C)O2)[C@@H](CC)O1
O=C(Nc1ccc(NC(=O)c2cccs2)cn1)c1ccco1
COc1ccc(Nc2cc(C(=O)NCCCN(C)c3ccccc3)c3ccccc3n2)c(OC)c1
Cn1c(CNC(=O)C(C)(C)C)nc2ccccc21
CCCCNC(=O)c1ccc(-n2c(=S)[nH]c3ccccc3c2=O)cc1
COC(=O)[C@]12CCCCC=C1N(Cc1ccc(Cl)cc1Cl)C(=O)[C@H](CC(=O)NCc1cccc3ccccc13)C2
O=[N+]([O-])c1ccc(CN2CC(N3CC=CC3)CS2(=O)=O)cc1 (stereo unspecified)
Cc1cccc(C)c1-n1nnnc1C1(C)CCC(=O)N1CCOc1ccccc1 (stereo unspecified)
O=C(NCc1cccnc1)c1ccc2nc([C@@H]3O[C@H](CO)[C@H](O)[C@H](O)[C@H]3O)[nH]c2c1
O=C1c2cccc3cccc(c23)N1CN1CCN(c2ccccn2)CC1
COc1ccc(S(=O)(=O)N[C@@H]2C=C[C@@H](CC(=O)N3CCc4ccccc4C3)O[C@@H]2CO)cc1
Nc1ccc(/C=C/c2ccnc3ccccc23)c([N+](=O)[O-])c1
CCOC(=O)[C@]12CCCC=C1N(CCC1=CCCCC1)C(=O)[C@H](CC(=O)N1CCCCC1)C2
O=C(COc1ccc2c3c(c(=O)oc2c1)CCCC3)NCC(O)c1ccccc1 (stereo unspecified)
S=C(NCCc1ccccc1)NCc1ccccc1Cl
COc1ccc(C2OC(CCc3ccccc3)Cc3[nH]c(=S)[nH]c(=O)c32)cc1 (stereo unspecified)
CC1=CC(C)(C)Nc2ccc(OC(=O)CN3C(=O)C4CCCCC4C3=O)cc21 (stereo unspecified)
CCOC(=O)c1cnc(COc2ccccc2Cl)[nH]c1=O
CC(C)(C)c1ccc(S(=O)(=O)NC(=O)C2(C)CCN2C(=O)CC2CC2)cc1 (stereo unspecified)
O=Cc1c(NCCCN2CCCC2=O)c2ccccc2[nH]c1=O
COc1cccc(CNc2nc(NCc3cccs3)nc3ccsc23)c1
COc1cncc(-c2cnc3sc(NCCc4ccccn4)nn23)c1
C=Cc1ccc(C(=O)N2CCCC(CCC(=O)N3CCN(c4ccccn4)CC3)C2)cc1 (stereo unspecified)
CCN(CC)C(=O)C1=C(C)N(Cc2ccc(OC)cc2)C(=O)C(CC(=O)NCc2ccco2)C1 (stereo unspecified)
CC(C)(O)C1=C[N+](=O)CC=C1
CC(C)NC(=O)C1(C)CCCCCN1C(=O)c1ccc(-c2ccccc2)cc1 (stereo unspecified)
CCc1ccc(NC(=O)c2cc3c(=O)n(Cc4cccnc4)ccc3nc2C)cc1
ClC/C=C/C[n+]1ccccc1Cl
Cc1ccc(-c2nc3c(C)cc(Br)cn3c2Cc2ccccc2)cc1
COC(=O)c1ccc(CN2C(=O)C(Cc3ccccc3)ON=C2c2ncccc2C)o1 (stereo unspecified)
O=C(NCc1cccnc1)Nc1ccccc1F
Cc1cc2oc(=O)cc(CN(C)Cc3ccccc3)c2cc1Cl
COc1cc(Cl)c(C)cc1NC(=O)[C@@H]1CCCN1C(=O)c1cccs1
CCCS(=O)(=O)Nc1cccc(-c2cn3ccsc3n2)c1
CCc1ccc(C(=O)COC(=O)c2ccco2)cc1
Nc1nc2c(ncn2[C@@H]2O[C@H](CNCc3ccc(OCCCN4CCOCC4)cc3)[C@@H](O)[C@H]2O)c(=O)[nH]1
COc1ccc(CC(=O)Nc2c(C(N)=O)oc3ccccc23)cc1
Cn1c(=O)c2c(n3c4ccccc4nc13)NC(=O)CC2c1cccc(Cl)c1 (stereo unspecified)
Cc1ccc2[nH]c(=O)c(COC(=O)c3ccccn3)cc2c1
CC1(C(=O)Nc2cccc3c2CCCC3)CCN1C(=O)CCc1ccc(Cl)cc1Cl (stereo unspecified)
CN(C(=O)CN1CCN(c2cc(-c3ccc(OCc4ccccc4)cc3)ncn2)CC1)c1ccccc1
CC1=C(C(=O)Nc2ccccc2)C(c2ccc(C)cc2)n2nc(SCc3ccccc3C)nc2N1 (stereo unspecified)
CN(C)C(=O)c1cccc(-c2cnc3c(NC=O)cc(-c4ccc(C(=O)N5CCOCC5)cc4)cn23)c1
COc1ccc(-c2csc(C(O)c3cccc(Cl)c3)n2)cn1 (stereo unspecified)
CCCCNC(=O)Cn1c(SCc2cccc(Cl)c2)nc2ccncc21
CCOC(=O)[C@]12CCCC=C1N(Cc1ccc3c(c1)OCO3)C(=O)[C@H](CC(=O)NCc1cccs1)C2
Cc1cc(NC(=O)CSc2nc3ccccc3n2CC(C)C)no1
CCN(CC)c1ccc(/C=C/c2c(C)cnc3ccc(C)cc23)cc1
CCN1CCN(C(=O)Cn2nc(C)n3c(cc4c(OC)cccc43)c2=O)CC1
Cc1ccc(C(=O)N/C(=C/C=C/c2ccccc2)C(=O)NCc2ccco2)cc1
CC1(c2cccc([N+](=O)[O-])c2)CC(C)(C)N(C(=O)c2ccccc2)c2ccccc21 (stereo unspecified)
CCOc1ccc(NC(=O)N(CC(C)C)CC(C)C)cc1
Fc1ccc(CSc2nc(NCc3ccccc3)c3ccccc3n2)cc1
COCCCNC(=O)c1ccc(-c2c(C)noc2C)c2ccoc12
CCn1cc(/C=C(\NC(=O)c2ccc(C)cc2)C(=O)NCCN2CCOCC2)c2ccccc21
C#CCN(C[C@@H]1[C@@H](OC(=O)NC2CC2)[C@@H](OC(=O)NC2CC2)Cn2c(=O)ccc(=O)n21)S(=O)(=O)c1ccc(C)cc1
C=CCc1c(C)nc2cc(-c3ccccc3)[nH]n2c1=O
COCCn1c(C)cc(C(=O)COC(=O)CNC(=O)c2ccco2)c1C
Cc1ccc(C=O)cc1Cl
O=C(c1ccc(Cl)cc1)n1cnc2ccccc21
CC(C)OCCCNC(=O)c1cc(Sc2ccc(F)cc2)nc2ccccc12
COc1ccc2c(c1)C(C)=CC(C)(C)N2C(=O)CNCc1ccc2c(c1)OCO2
COC(=O)C1(C(=O)OC)C[C@H](c2ccccc2)N(Cc2ccccc2OC)[C@@H]1c1ccccc1
Cc1ccc(-n2ncc3c(N4CCC(C(N)=O)CC4)ncnc32)cc1
O=C(CC[C@H]1O[C@@H](n2ccc(=O)[nH]c2=O)[C@H](O)[C@@H]1O)N[C@H](Cc1ccccc1)C(=O)NCc1ccco1
Cc1cccc(NC(=O)CSc2nc(-c3ccco3)cc(C(F)(F)F)n2)c1C
Cc1ccccc1OCC(=O)N(Cc1cccc(F)c1)C1CCS(=O)(=O)C1 (stereo unspecified)
CCc1cc(Br)ccc1NC(=O)C1CCCO1 (stereo unspecified)
COc1cccc(CNc2nc(NCc3ccccc3OC)nc3ccsc23)c1
Cn1ncc(Br)c1C(=O)NCc1cccs1
Cc1ccc(-c2ccc(CCC(=O)O)n2-c2ccc(C(N)=O)cc2)cc1

Potency, active:
CCOC(=O)c1[nH]c2ccc(OC)cc2c1NC(=O)N1CCOCC1 25.1 µM
CCOCCCNC(=O)c1cn(CC(C)C)c(=O)c2c1c1ccccc1n2C 39.8 µM
COc1ccc(CCNC(=O)c2cc3cccc4c3n2CC(C)S4)c(OC)c1OC (stereo unspecified) 31.6 µM
CN(C)Cc1ccc(F)cc1Sc1cc(Cl)ccc1Cl 12.6 µM
Cc1ccc(OCC(=O)Nc2ccc(-c3nnc(-c4ccco4)o3)cc2)cc1 28.2 µM
O=C(NCc1ccccn1)c1cnc2sccn2c1=O 28.2 µM
Cc1cc(NC(=O)Cn2nc(C(F)(F)F)c3c2CCCC3)no1 28.2 µM
CCCCn1c(N)c(N(CCC(C)C)C(=O)c2ccc([N+](=O)[O-])o2)c(=O)[nH]c1=O 3.16 µM
FC(F)(F)c1ccccc1Cc1c(-c2ccccc2)nc2c3ccccc3ccn12 22.4 µM
c1ccc2[nH]c(-c3nc4ccccc4[nH]3)nc2c1 7.08 µM
Cc1nc(-c2ccccc2)sc1-c1nc(-c2ccccc2)ncc1S(=O)(=O)c1ccccc1 31.6 µM
Cc1cccc(-n2c(N)c(C(=O)N3CCN(C)CC3)sc2=S)c1 17.8 µM
CC(=O)c1sc2nc(SCC(=O)N3CCCCC3)[nH]c(=O)c2c1C 31.6 µM
COc1ccccc1/C=C/C1=NC(=C\N(C)C)/C(=O)O1 25.1 µM
c1ccc(-c2[nH]ncc2-c2nc3ccccc3[nH]2)cc1 25.1 µM
Cn1c(-c2ccc(C(=O)c3ccccc3)s2)nc2ccccc21 20 µM
Cc1ccc2c(c1)c1ncnc(N3CCc4ccccc4C3)c1n2C 31.6 µM
CCOC(=O)NN1C(=O)c2ccccc2NC1c1ccccc1O (stereo unspecified) 25.1 µM
COc1cc(OC)cc(-c2cc3nc(C4CCN(C(=O)OC(C)(C)C)CC4)cc(=O)n3[nH]2)c1 25.1 µM
O=C(NCCN1CCOCC1)c1cc(-c2cccs2)nc2ccccc12 28.2 µM
C=CCn1c(-c2ccc(Cl)cc2)ccc(C#N)c1=O 28.2 µM
CCOC(=O)c1c(NC(=O)c2ccc(Br)o2)sc2c1CCCC2 31.6 µM
COc1cccc2c(C)c(C(=O)O)[nH]c12 25.1 µM
